Compound activity deposited in PubChem BioAssay by National Center for Advancing Translational Sciences (NCATS).
S2 tox – reduces viability in counter-screen for ATXN expression inhibitors | S2 cells (HEK-293 line with an ATXN2-luciferase reporter) viability, CellTiter-Fluor protease fluorescence, 24 h | Potency, µM (top dose mostly 56.7 µM), most hits filed as cytotoxic | 400,000 tested, 0.49% active; note: potency is the fitted concentration of half-maximal effect; nearly all actives have a fitted effect of over 40% in size
ATXN2 expr inh – ATXN2 expression inhibition | HEK-293 ATXN2-luciferase reporter, luminescence, 24 h | Potency, µM (top dose mostly 57 µM), for the others: at the highest dose activity change, negative = inhibition, actives largely listed as inhibitors | 360,000 tested, 0.72% active; note: potency is the fitted concentration of half-maximal effect; % is set by controls: 0 for no effect and ±100 for the full control effect; nearly all actives have a fitted effect of over 55% in size
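qHTS (up to 57 uM final) was run with 24 h compound exposure of reporter cells at 37 °C. Each well was multiplexed: SteadyGlo luminescence measured ATXN2-luciferase expression after a fluorogenic Gly-Phe-AFC viability readout (25 uM final).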
TGFb SMAD3 inh – TGF-b pathway inhibition | HepG2 CAGA-GFP TGF-b/SMAD3 reporter, GFP fluorescence, 18 h; TGF-beta stimulated, 500 pg/mL final | Potency, µM (top dose mostly 46.1 µM), for the others: at the top dose activity, negative = inhibition, most hits filed as inhibitors | 410,000 tested, 1.2% active; note: potency is the fitted concentration of half-maximal effect; % is set by controls: 0 for no effect and ±100 for the full control effect; nearly all actives have a fitted effect of over 65% in size
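Inhibition of TGF-beta-driven CAGA-GFP reporter expression in HEPG2 cells is measured by cellular GFP fluorescence after 18 h stimulation with 500 pg/mL recombinant TGF-beta in 1% FBS medium at 37 degrees C.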
IDH1 R132H inh – human IDH1 R132H inhibition | O75874 | 390,000 tested, 0.093% active | IDH1-R132H enzyme, NADPH consumption, diaphorase/resazurin fluorescence | Potency, µM (top dose mostly 76.6 µM), for the others: at the highest dose activity change, negative = inhibition, actives largely listed as inhibitors; note: potency is the fitted concentration of half-maximal effect; % is set by controls: 0 for no effect and ±100 for the full control effect; nearly all actives have a fitted effect of over 65% in size
Target sequence (O75874 whole entry R132H, stated change not applied): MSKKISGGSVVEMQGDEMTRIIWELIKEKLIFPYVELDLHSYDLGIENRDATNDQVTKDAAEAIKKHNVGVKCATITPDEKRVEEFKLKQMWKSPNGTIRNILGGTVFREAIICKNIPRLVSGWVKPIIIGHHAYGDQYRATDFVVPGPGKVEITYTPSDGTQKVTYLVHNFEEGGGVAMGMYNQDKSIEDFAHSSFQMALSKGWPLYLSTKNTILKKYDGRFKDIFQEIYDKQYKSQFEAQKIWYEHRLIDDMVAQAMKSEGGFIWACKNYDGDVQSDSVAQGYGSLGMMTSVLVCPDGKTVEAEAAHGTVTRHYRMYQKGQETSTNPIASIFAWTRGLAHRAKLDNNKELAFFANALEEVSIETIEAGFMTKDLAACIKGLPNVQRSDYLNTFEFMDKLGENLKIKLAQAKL
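IDH1-R132H (0.5 ug/mL) preincubated 30 min with compound, then NADPH (0.016 mM) and alpha-KG (2 mM) added; 80 min at RT, pH 7.5. Remaining NADPH coupled via diaphorase/resazurin to fluorescence (540/590 nm); concentration-response curves normalized to no-enzyme control.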
LDHA block – blocks human lactate dehydrogenase A; P00338; purified LDHA, NADH/diaphorase-resazurin fluorescence; active compounds read low; activity change, % (values are at about 110 or 230 µM); 480,000 tested, 0.15% active; in the data active = activity change below about -30%; inconclusive = mostly about -25% to -30%;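 note: plate controls were DMSO wells for no effect and wells without enzyme for full effect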
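Enzyme activity of human lactate dehydrogenase 5 (2 nM; 0.06 mM NADH, 0.2 mM pyruvate, 5 min, RT) is measured via a resazurin/diaphorase fluorescence readout of residual NADH.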
HepG2 viability – counter-screen for TGF-b inhibitors: cytotoxicity in HepG2 cells | 410,000 tested, 0.76% active | Potency, µM (series often up to 46.1 µM), without a hit: at the highest dose activity change, negative = cytotoxicity, usual class: cytotoxic | AID 588856 | HepG2 CAGA-GFP viability, ATP luminescence, 18 h; note: potency is the fitted concentration of half-maximal effect
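CellTiter-Glo luminescence gave cytotoxicity after 18 hours at 37 degrees C. The cells were HepG2 CAGA-GFP in 1% FBS DMEM, stimulated with 500 pg/mL TGF-beta after compound addition. %Activity was normalised to no-cell wells (complete cell-killing) and DMSO (no toxicity), and curves were fitted and classified.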
Starred values were filed as active, the others as inactive; i = inactive; u = inconclusive; x = not tested or not shown. In the library only some 2.2% were active in any assay of this set; here they are far more common. Unless noted, calls come from the whole dose curve; as a rule, active = well fitted curve in the direction sought with a large enough effect; inconclusive = small, poorly fitted or top-dose-only effect, or another doubt; inactive = no such curve, though single readings can be large; an effect the other way counts as inactive or inconclusive.

SMILES | S2 tox | ATXN2 expr inh | TGFb SMAD3 inh | IDH1 R132H inh | LDHA block | HepG2 viability
CN1C(=O)c2ccccc2Sc2ccc(NC(=O)NCc3ccc(Cl)cc3)cc21 | x | x | -3.1% | 4.0% | -2.0 | -3.1%
COc1ccc(CNC(=O)c2ccc3nc(CCc4ccccc4)oc3c2)cc1OC | u | 28.2µM* | 2.6% | -5.2% | -5.8 | -23.4%
CC1=[N+](C)c2ccc3ccccc3c2C1(C)C | i | u | 6.31µM* | 13.3% | 6.6 | -75.0%
O=C(O)c1ccc(N/N=C/c2cn(Cc3ccccc3F)c3ccccc23)cc1 | i | 103.8% | 11.2µM* | 2.4% | -0.8 | -20.6%
CC(C)c1ccc2c(c1)CCC1C(C)(CN)CCCC21C (configuration not stated) | x | 35.5µM* | u | 1.6% | 0.3 | 11.2µM*
Cc1ccc(OCCn2cc(C(=S)N3CCCC3)c3ccccc32)cc1C | u | -14.8% | -17.8% | 3.2% | -3.5 | 15.8µM*
Cc1cccc(N=C2NN=C(c3c(C)[nH]c4ccccc34)CS2)c1 | u | 28.2µM* | 0.0% | -11.3% | -7.3 | -101.1%
CCOC(=O)c1nc2sc(C)c(C)c2c(=O)[nH]1 | i | -3.3% | -0.2% | 7.7% | -2.4 | -6.4%
CN1CCN(CCNC(=O)c2cnn(-c3ccc(F)cc3)c2C2CCN(C(=O)OC(C)(C)C)CC2)CC1 | x | x | -24.0% | -1.5% | 0.2 | -13.4%
C[C@H]1CN([C@@H](C)CO)C(=O)c2cccc(NC(=O)Nc3ccc(C(F)(F)F)cc3)c2O[C@@H]1CN(C)C(=O)Nc1ccc(F)cc1 | 12.6µM* | 20µM* | u | 12.5% | 4.5 | -89.2%
CCCn1cnnc1CNC(=O)[C@H]1O[C@@H](n2ccc(N)nc2=O)[C@H](O)[C@@H]1O | i | -8.4% | x | x | -0.8 | x
CCOc1ccccc1Oc1coc2cc(OC(=O)c3ccc4c(c3)OCO4)ccc2c1=O | x | x | x | x | -31.3* | x
O=C(/C=C/c1ccc(F)cc1)NC(=S)N1CCN(c2ccccn2)CC1 | i | 64.9% | -27.6% | 2.1% | -4.6 | -25.4%
CCOc1ccc(N(C(=O)Cn2nnc3ccccc32)C(C(=O)NCc2ccccc2)c2ccc(OC)cc2)cc1 (configuration not stated) | x | x | u | -2.6% | -2.5 | -10.4%
COC(=O)N/N=C/c1cn(Cc2ccc(F)cc2)c2ccccc12 | i | -21.1% | 5.01µM* | 15.9% | -3.6 | -53.3%
Cc1cccc(Cc2c(C)nc3c(C(=O)NCc4ccco4)cnn3c2C)c1 | i | -33.3% | 17.8µM* | -3.8% | 8.0 | -112.7%
N#CCC(=O)N/N=C/c1ccc(Sc2nc3ccccc3s2)o1 | i | -0.5% | 34.3% | 4.4% | -47.9* | -20.8%
CCCCCCN1CCN(C2CN(CCc3ccccc3)S(=O)(=O)C2)CC1 (configuration not stated) | u | -15.1% | -21.4% | x | -5.6 | -10.4%
Clc1ccc(CSc2nnc(-c3c[nH]c4ccccc34)o2)cc1 | i | -25.4% | 15.8µM* | 6.4% | -3.9 | -68.9%
O=C(CN1C(=O)c2ccccc2C1=O)c1ccccc1 | i | 6.8% | u | 4.2% | -5.8 | -18.4%
O=C(NCCc1ccc(Cl)cc1)c1ccc2c(c1)N(Cc1ccccc1F)C(=O)c1ccccc1S2(=O)=O | i | 15.1% | 1.4% | 7.2% | -2.4 | -6.4%
Cc1ccc(N2CC(C(=O)Nc3nccs3)CC2=O)cc1 (configuration not stated) | i | 0.0% | -9.4% | 0.1% | -11.0 | 7.5%
CC(=O)C(C(c1ccccc1)N1CCOCC1)N1CCOCC1 (configuration not stated) | i | -6.5% | 4.5% | -3.7% | -9.3 | -14.3%
Cc1ccc(S(=O)(=O)N2CCOCC2)cc1NC(=O)CSc1nc2ccc(Cl)cc2[nH]1 | x | x | x | x | 21.2 | x
CCCCNC(=S)N(CCCO)Cc1cc2cc3c(cc2[nH]c1=O)OCCO3 | i | -10.0% | -2.8% | -3.0% | -6.5 | -0.6%
